Results on 17 compounds are retold here after PubChem BioAssay (NCI).

Compounds without any hit were thinned out: in the full panel of roughly 83,000, 20% have a hit.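 Results are percent growth after 48 hours of single-concentration exposure. 100 means growth as in untreated cells, lower positive values show inhibition; negative values down to -100 show cell death.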 A number with no mark means an inactive call. Activity calls are given as the source filed them. Rule for the calls: active = growth percent below 10; inactive = the rest.

Holding throughout (experiment): NCI-60 one-dose screen, 48 h (100 = growth as untreated, 0 = no growth, -100 = all killed)
In assay [1] the test system is HCT-15 colon. The settings on record: 10 µM.
Assay [2] has as its system HT29 colon. The conditions noted are these: 10 µM.
The subject of assay [3] is SNB-19 CNS. The conditions noted are these: 10 µM.
Assay [4] has as its system U251 CNS. The conditions noted are these: 10 µM.
Assay [5] deals with PC-3 prostate. The conditions noted are these: 10 µM.
Assay [6] relates to SK-MEL-5 melanoma. The conditions noted are these: 10 µM.
In assay [7] the test system is UACC-62 melanoma. The conditions noted are these: 10 µM unless noted.
For assay [8], the system named is LOX IMVI melanoma. The conditions noted are these: 10 µM.
Assay [9] concerns SK-MEL-28 melanoma. The settings on record: 10 µM.
Assay [10] deals with EKVX NSCLC. The settings on record: 10 µM.
Assay [11] has as its system SN12C renal. The conditions noted are these: 10 µM.
The subject of assay [12] is UO-31 renal. The conditions noted are these: 10 µM.
The test system of assay [13] is TK-10 renal. The conditions noted are these: 10 µM unless noted.
Assay [14] concerns ACHN renal. The settings on record: 10 µM.
The subject of assay [15] is CAKI-1 renal. The settings on record: 10 µM.
In assay [16] the test system is A498 renal. The conditions noted are these: 10 µM.
Assay [17] concerns CCRF-CEM leukemia. The settings on record: 10 µM.
The subject of assay [18] is MOLT-4 leukemia. The settings on record: 10 µM.
Assay [19] has as its system SK-MEL-2 melanoma. The settings on record: 10 µM.

As to `O=C(O)CCCc1ccccc1`, the growth in assay [1] was 101%; in assay [2] it was 109%; in assay [3] it was 105%; in [4], 95.3%; in [5], 99.3%; in assay [6] it was 108%. In addition, the growth in assay [7] is 108%; in assay [8], 102%; in assay [9] it was 111%; in assay [10] it was 116%; in assay [11], 101%; in assay [12] it was 94.9%. In addition, the growth in [13] was 98.9%; in [14], 108%; in assay [15], 108%; in assay [16], 121%; in assay [17] it was 102%; in assay [18], 98.4%.

Regarding `CCNCCCCNCCCCNCCCCNCCCCNCC`, the growth is 99.1% in assay [1]; 72.1% in assay [2]; 81.1% in assay [3]; 95.5% in [4]; 84.6% in [5]; 73.8% in assay [6]. The growth in [7] is 72.8%; in assay [8] it was 75.3%; in assay [19] it was 97.1%; in assay [10] it was 76.2%; in assay [11], 115%; in assay [13], 63.6%. Moreover, the growth was 80.4% in assay [14]; 77.7% in [15]; 129% in [16]; 128% in [17]; 151% in [18].

As for `CCN1C(=O)/C(=C/C=C/N(C)c2ccccc2)SC1=S`, the growth was 81.5% in [1]; 90.4% in assay [2]; 94.1% in assay [3]; 85.5% in [4]; 85.1% in assay [5]; 87.5% in assay [6]. In addition, the growth was 91.3% in assay [7]; 91.5% in assay [8]; 94.6% in assay [9]; 82.5% in [19]; 94.4% in assay [11]; 94.2% in [12]. Also, the growth in assay [13] is 85.6%; in assay [14], 75.7%; in assay [15] it was 91.6%; in [16] it was 92.8%; in assay [17], 92%; in assay [18], 89%.

On to `O=C1C=C(Nc2ccc([N+](=O)[O-])cc2)c2ccccc2C1=O`, for which the growth in [1] was 31.2%; in assay [2], 99.4%; in assay [3], 52.8%; in assay [4] it was 28.5%; in assay [5], 23.9%; in [6], 11.7%. Moreover, the growth in assay [7] was 17.7%; in [9], 50.3%; in [19], -7.97% (active); in assay [11], 39.8%; in [12] it was 30%; in assay [13], 80.4%. Also, the growth was 45.8% in assay [14]; 67.9% in [15]; 40.6% in [16]; 38.9% in assay [17]; 28.5% in [18].

On to `CC(=O)N(C)c1ccc([N+](=O)[O-])cc1`, for which the growth in assay [1] is 102%; in [2] it was 102%; in [3] it was 97.5%; in assay [4] it was 101%; in assay [5], 93.5%; in assay [6] it was 103%. The growth in assay [7] was 104%; in [9] it was 114%; in assay [19], 92%; in assay [10], 122%; in [11], 96.9%; in assay [12], 104%. In addition, the growth in assay [13] is 95.8%; in assay [14], 99.4%; in [15] it was 107%; in [16], 116%; in [17], 119%; in assay [18], 75.9%.

As to `O=[N+]([O-])c1cccc(C(F)(F)F)c1`, the growth in assay [1] was 93.8%; in assay [2], 98.7%; in assay [3], 103%; in assay [4], 104%; in [5], 94.6%; in assay [6], 107%. For the same compound, the growth in assay [7] is 101%; in assay [8], 99.7%; in assay [19] it was 116%; in [10], 104%; in [11], 95.1%; in assay [12], 96.3%. Moreover, the growth was 108% in [13]; 102% in [14]; 94.3% in [15]; 98.4% in [16]; 96.2% in assay [17]; 102% in assay [18].

For `O=C(O)c1cccc([N+](=O)[O-])c1O`, the growth in assay [1] is 99.9%; in assay [2], 101%; in assay [3], 99.1%; in assay [4], 101%; in [5], 107%; in assay [6] it was 105%. Also, the growth in [8] was 95.1%; in assay [9] it was 116%; in [19] it was 118%; in assay [11] it was 102%; in assay [12], 86.1%; in [14], 104%. In addition, the growth in [15] was 99%; in assay [16], 109%; in assay [17], 100%; in [18], 99.5%.

`C#CC(C(C)C)N(CCO)CCCC` (stereo unspecified): the growth was 94.9% in assay [1]; 117% in [2]; 107% in [3]; 97.7% in [4]; 94.7% in [5]; 100% in assay [6]. For the same compound, the growth in assay [7] is 107%; in assay [8], 107%; in assay [9] it was 101%; in [19], 111%; in assay [11] it was 102%; in assay [12] it was 96.8%. In addition, the growth in assay [13] was 107%; in assay [14] it was 100%; in assay [15], 102%; in assay [16] it was 88.8%; in assay [17], 95.6%; in assay [18] it was 107%.

Consider `O=C(/C(=N/O)c1ccccc1)c1ccccc1`, for which the growth is 96.8% in assay [1]; 117% in assay [2]; 100% in assay [3]; 94.6% in [4]; 94.9% in assay [5]; 97.4% in assay [6]. In addition, the growth in [7] is 88.3%; in assay [8] it was 105%; in [9] it was 105%; in assay [19], 121%; in [11], 94.6%; in [12], 87.9%. The growth in assay [13] was 108%; in assay [14], 106%; in assay [15], 100%; in assay [16], 91.5%; in [17] it was 97.9%; in assay [18] it was 123%.

On to `CC1(c2ccccc2)NC(=O)NC1=O` (stereo unspecified), for which the growth in assay [1] is 110%; in assay [2] it was 110%; in assay [3] it was 103%; in assay [4], 113%; in assay [5], 98.6%; in [6] it was 108%. The growth in [7] is 100%; in assay [8] it was 109%; in assay [9] it was 113%; in [10], 120%; in assay [11], 96.9%; in [12], 82.5%. In addition, the growth in assay [13] is 98.8%; in assay [14] it was 107%; in assay [15], 104%; in assay [16], 123%; in [17], 102%; in [18], 101%.

With `CCCNC(=O)c1ccc(S(N)(=O)=O)cc1`, the growth in assay [1] is 110%; in [2], 93.1%; in assay [3], 107%; in assay [4] it was 103%; in assay [6] it was 101%; in assay [7], 109%. For the same compound, the growth in assay [9] is 97.8%; in assay [19], 120%; in [10], 112%; in assay [11] it was 107%; in [12], 107%; in [13], 119%. Moreover, the growth was 101% in assay [14], 110% in assay [15], 81.6% in assay [17] and 109% in assay [18].

Turning to `NC(C(=O)O)c1ccc([N+](=O)[O-])cc1` (stereo unspecified), the growth in assay [1] was 95.7%; in assay [2], 149%; in assay [3], 99.6%; in assay [4], 115%; in assay [6] it was 105%; in assay [7], 97.3%. The growth was 101% in assay [8]; 101% in assay [9]; 98% in assay [10]; 91.6% in [11]; 78.2% in [12]; 156% in assay [13]. In addition, the growth in assay [14] was 98.1%; in [15], 99.5%; in assay [16], 107%; in [17], 98.5%; in [18], 105%.

For the compound `Cn1cnc2nc(Cl)nc(Cl)c21`, the growth is 31.7% in assay [1]; -29.9% (active) in assay [2]; 61.4% in [3]; 14.2% in assay [4]; 16% in [6]; 54.9% in [7]. Moreover, the growth in [8] was 18.1%; in assay [9], 65.1%; in assay [19] it was -23.4% (active); in assay [10], 104%; in [11], 22.4%; in assay [12] it was 45.2%. Moreover, the growth in assay [13] is 4.15% (active); in assay [14], 29.4%; in [15], -61.6% (active); in assay [16], 62.6%; in assay [18], 35.8%.

Take `CN(C)C(C)(C)CC(C)(C)C`: the growth is 100% in [1]; 119% in assay [2]; 105% in assay [3]; 107% in assay [4]; 105% in assay [6]; 105% in assay [7]. In addition, the growth in assay [8] was 100%; in assay [9] it was 109%; in assay [10], 95.8%; in assay [11] it was 98.3%; in [12], 76.7%; in assay [13], 143%. In addition, the growth in assay [14] was 100%; in assay [15], 101%; in [16] it was 110%; in [17] it was 89.8%; in assay [18], 95.1%.

For the compound `CCN(CC)CCNc1ccc(CO)c2sc3ccccc3c(=O)c12`, the growth in [1] was 27.2%; in [2], 18.1%; in assay [3], 43.2%; in [4], 32.4%; in [5], 46.1%; in [7], 30.6%. The growth in assay [8] is 28%; in assay [19] it was 45.4%; in assay [10], 65.6%; in [11] it was 37.5%; in assay [12], 25.5%; in assay [13], 46.4%. Besides, the growth in [14] is 20.4%; in assay [15], 43.2%; in assay [16], -17.9% (active); in [17], 37%; in [18], 8.97% (active).

Regarding `COc1ccc(NC(=O)CCl)cc1`, the growth in [1] was 72.3%; in assay [2], 67.3%; in assay [3] it was 104%; in [4] it was 6.32% (active); in assay [5], 74.6%; in assay [6] it was 65.3%. The growth was 83.1% in [7]; 97.2% in assay [9]; 74.9% in assay [19]; 103% in [10]; 67.2% in [11]; 90.9% in assay [12]. In addition, the growth in assay [13] is 118%; in assay [14] it was 88.8%; in [15] it was 97%; in [16], 120%; in [17] it was 50.5%; in assay [18] it was 64.4%.

Consider `O=C(O)c1cc([N+](=O)[O-])ccc1Cl`, for which the growth is 100% in assay [1]; 84.3% in [2]; 99.4% in assay [3]; 106% in assay [4]; 88.8% in [5]; 100% in [6]. For the same compound, the growth in assay [7] is 95.6%; in assay [8], 99.5%; in assay [19], 97.3%; in [10], 118%; in assay [11] it was 95.6%; in assay [12] it was 79.9%. The growth in [13] is 81.2%; in assay [14] it was 105%; in assay [15], 101%; in [16], 106%; in [17], 114%; in assay [18], 73.2%.
